Screen size: about 5,500 compounds; about 2,000 (36%) were called active. About 18% were inconclusive and are not listed. No stated cut-off is given here; in the data, active means normalized growth mostly below about 0.91 (no sharp cut-off); inconclusive means no clear call, values can overlap the other calls; inactive means mostly above about 0.92. The list shows a part of the results.
Assay: chemical genetic growth profiling, strain panel (AID 1159580);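 further: tested at 20 µM; growth read once vehicle control cultures reached saturation at 30 °C; 1 = growth at the plate median or of vehicle wells; lower values mean less growth of the strain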
Conditions: growth OD

Measured: normalized growth

COc1ccc2c(=O)ccoc2c1
inactive: S. cerevisiae deletion strains, locus YJR043C, strain POL32, active compounds read low 1.01 | S. cerevisiae deletion strains, locus YJR075W, strain HOC1, active compounds read low 1.04 | S. cerevisiae deletion strains, locus YKL009W, strain mrt4, active compounds read low 0.99 | S. cerevisiae deletion strains, locus YKL068W, active compounds read low 1.03 | S. cerevisiae deletion strains, locus YKL085W, strain MDH1 (second series), active compounds read low 1.03 | S. cerevisiae deletion strains, locus YKL085W, strain MDH1, active compounds read low 1.03 | S. cerevisiae deletion strains, locus YKL160W, strain elf1, active compounds read low 1.02 | S. cerevisiae deletion strains, locus YKL190W, strain CNB1, active compounds read low 1.02 | S. cerevisiae deletion strains, locus YKR001C, strain vps1, active compounds read low 0.947 | S. cerevisiae deletion strains, locus YKR026C, strain gcn3, active compounds read low 1.03 | S. cerevisiae deletion strains, locus YKR091W, strain srl3, active compounds read low 1.02 | S. cerevisiae deletion strains, locus YLL001W, strain dnm1, active compounds read low 1.02 | S. cerevisiae deletion strains, locus YLL026W, active compounds read low 1.02 | S. cerevisiae deletion strains, locus YLL041C, strain sdh2, active compounds read low 0.972 | S. cerevisiae deletion strains, locus YLR027C, strain aat2, active compounds read low 1.02 | S. cerevisiae deletion strains, locus YLR039C, strain RIC1, active compounds read low 1.01 | S. cerevisiae deletion strains, locus YLR058C, strain SHM2, active compounds read low 1.02 | S. cerevisiae deletion strains, locus YLR102C, strain apc9, active compounds read low 1.01 | S. cerevisiae deletion strains, locus YLR221C, strain rsa3, active compounds read low 1.03 | S. cerevisiae deletion strains, locus YLR258W, strain gsy2, active compounds read low 1.02 | S. cerevisiae deletion strains, locus YLR262C, strain YPT6 (second series), active compounds read low 1.04 | S. cerevisiae deletion strains, locus YLR262C, strain YPT6, active compounds read low 1.06 | S. cerevisiae deletion strains, locus YLR268W, strain sec22, active compounds read low 0.987 | S. cerevisiae deletion strains, locus YLR320W, strain mms22, active compounds read low 1.03 | S. cerevisiae deletion strains, locus YLR330W, strain CHS5, active compounds read low 1.02 | S. cerevisiae deletion strains, locus YLR342W, strain FKS1 (second series), active compounds read low 1.03 | S. cerevisiae deletion strains, locus YLR342W, strain FKS1, active compounds read low 1.02 | S. cerevisiae deletion strains, locus YLR357W, strain rsc2, active compounds read low 1.02 | S. cerevisiae deletion strains, locus YLR370C, strain arc18, active compounds read low 1.02 | S. cerevisiae deletion strains, locus YLR371W, strain rom2, active compounds read low 1.02 | S. cerevisiae deletion strains, locus YLR384C, strain iki3, active compounds read low 1.02 | S. cerevisiae deletion strains, locus YLR418C, strain cdc73, active compounds read low 0.979 | S. cerevisiae deletion strains, locus YML016C, strain PPZ1, active compounds read low 1.01 | S. cerevisiae deletion strains, locus YML032C, strain rad52, active compounds read low 0.993 | S. cerevisiae deletion strains, locus YML120C, strain ndi1, active compounds read low 1.03 | S. cerevisiae deletion strains, locus YML124C, strain tub3, active compounds read low 1.01 | S. cerevisiae deletion strains, locus YMR058W, strain fet3, active compounds read low 1.02 | S. cerevisiae deletion strains, locus YMR078C, strain ctf18, active compounds read low 1.01 | S. cerevisiae deletion strains, locus YMR125W, strain sto1, active compounds read low 1.03 | S. cerevisiae deletion strains, locus YMR129W, active compounds read low 1.02 | S. cerevisiae deletion strains, locus YMR205C, strain PFK2, active compounds read low 1.03 | S. cerevisiae deletion strains, locus YMR223W, strain ubp8, active compounds read low 0.986 | S. cerevisiae deletion strains, locus YMR231W, strain pep5, active compounds read low 1.02 | S. cerevisiae deletion strains, locus YMR263W, strain SAP30, active compounds read low 1.02 | S. cerevisiae deletion strains, locus YMR307W, strain GAS1, active compounds read low 1.02 | S. cerevisiae deletion strains, locus YNL067W, strain RPL9B, active compounds read low 1.01 | S. cerevisiae deletion strains, locus YNL071W, strain lat1, active compounds read low 1.05 | S. cerevisiae deletion strains, locus YNL128W, strain TEP1, active compounds read low 1.03 | S. cerevisiae deletion strains, locus YNL153C, strain GIM3, active compounds read low 1.01 | S. cerevisiae deletion strains, locus YNL209W, strain ssb2, active compounds read low 1.02 | S. cerevisiae deletion strains, locus YNL233W, strain BNI4, active compounds read low 1.01 | S. cerevisiae deletion strains, locus YNL248C, strain rpa49, active compounds read low 1.03 | S. cerevisiae deletion strains, locus YNL250W, strain rad50, active compounds read low 1.05 | S. cerevisiae deletion strains, locus YNL271C, strain bni1, active compounds read low 1 | S. cerevisiae deletion strains, locus YNL298W, strain CLA4, active compounds read low 0.977 | S. cerevisiae deletion strains, locus YNL307C, strain MCK1, active compounds read low 0.984 | S. cerevisiae deletion strains, locus YNL322C, strain KRE1 (second series), active compounds read low 1.03 | S. cerevisiae deletion strains, locus YNL322C, strain KRE1, active compounds read low 1.02 | S. cerevisiae deletion strains, locus YNR049C, strain mso1, active compounds read low 1.02 | S. cerevisiae deletion strains, locus YNR052C, strain pop2, active compounds read low 1 | S. cerevisiae deletion strains, locus YOL006C, strain TOP1, active compounds read low 0.962 | S. cerevisiae deletion strains, locus YOL012C, strain htz1 0.848 | S. cerevisiae deletion strains, locus YOL147C, strain pex11, active compounds read low 1.01 | S. cerevisiae deletion strains, locus YOR001W, strain rrp6, active compounds read low 1.03 | S. cerevisiae deletion strains, locus YOR061W, strain CKA2, active compounds read low 1.02 | S. cerevisiae deletion strains, locus YOR069W, strain VPS5, active compounds read low 1.01 | S. cerevisiae deletion strains, locus YOR070C, strain gyp1, active compounds read low 1.02 | S. cerevisiae deletion strains, locus YOR080W, strain dia2, active compounds read low 1.01 | S. cerevisiae deletion strains, locus YOR083W, strain WHI5, active compounds read low 1.02 | S. cerevisiae deletion strains, locus YOR106W, strain vam3, active compounds read low 1.03 | S. cerevisiae deletion strains, locus YOR136W, strain idh2, active compounds read low 1.01 | S. cerevisiae deletion strains, locus YOR144C, strain elg1, active compounds read low 1 | S. cerevisiae deletion strains, locus YOR184W, strain ser1, active compounds read low 0.988 | S. cerevisiae deletion strains, locus YOR265W, strain rbl2, active compounds read low 1.01 | S. cerevisiae deletion strains, locus YOR270C, strain vph1, active compounds read low 1.03 | S. cerevisiae deletion strains, locus YOR290C, strain snf2, active compounds read low 1.04 | S. cerevisiae deletion strains, locus YOR316C, strain cot1, active compounds read low 1.01 | S. cerevisiae deletion strains, locus YPL051W, strain arl3, active compounds read low 1.02 | S. cerevisiae deletion strains, locus YPL055C, strain LGE1, active compounds read low 1.04 | S. cerevisiae deletion strains, locus YPL078C, strain atp4, active compounds read low 1.02 | S. cerevisiae deletion strains, locus YPL106C, strain sse1, active compounds read low 1.01 | S. cerevisiae deletion strains, locus YPL240C, strain hsp82, active compounds read low 1.03 | S. cerevisiae deletion strains, locus YPL241C, strain CIN2, active compounds read low 1.02 | S. cerevisiae deletion strains, locus YPR119W, strain clb2, active compounds read low 1.01 | S. cerevisiae deletion strains, locus YPR141C, strain kar3, active compounds read low 1.01 | S. cerevisiae deletion strains, locus YPR163C, strain tif3, active compounds read low 1.01 | S. cerevisiae deletion strains, locus YPR167C, strain met16, active compounds read low 1.02 | S. cerevisiae deletion strains, strain wtn01, active compounds read low 0.997 | S. cerevisiae strains, strain wild type, active compounds read low 1.02

— PubChem BioAssay AID1159580 (chemical genetic matrix, 2015)
